Source: PubChem BioAssay (The Scripps Research Institute Molecular Screening Center)
Most compounds without a hit are left out; they make up all but 2.3% or so of the library.
UHRF1 MBD2 ctr – UHRF1 methylated DNA binding inhibitors, primary screen, counter-screen for MBD2 inhibitor project, biochemical, TR-FRET, human UHRF1, single concentration; E3 ubiquitin-protein ligase UHRF1 (Homo sapiens), Q96T88; UHRF1 binding to methylated oligo; inhibition, % at 4.4 µM; actives 0.75% (n = 370,000); in the data active means inhibition above about 21%;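 further: UHRF1 SRA domain binding a hemimethylated CpG hairpin DNA probe; 0% = median of test compound wells and 100% = reference inhibitor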
LEDGF integ inh – blockers of LEDGF/p75-dependent integrase strand transfer – biochemical, TR-FRET, high throughput, primary screen; inhibition, % at 3.7 µM; actives 0.64% (n = 370,000); TR-FRET IN-LEDGF/p75 DNA integration, Eu/Cy5; HIV-1 integrase (with human LEDGF/p75);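 active means inhibition above the screen-wide mean plus 3 SD, cut at about 13% in these data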;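 further: signal is the Cy5 over europium emission ratio at 671 and 618 nm; 0% = plate median of compound wells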
PLC-beta3 inh – human PLC-beta3 inhibitors, primary screen, biochemical, fluorescence; 1-phosphatidylinositol 4,5-bisphosphate phosphodiesterase beta-3 (Homo sapiens), Q01970; inhibition, % at 12.2 µM; Purified PLC-beta3, fluorogenic substrate; actives 0.18% (n = 370,000); in the data active means inhibition above about 11%;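 further: 0% = median of compound wells on plate and 100% = full blocker control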
PLC-gamma1 inh – PLC-gamma1 enzyme inhibitors, primary screen, biochemical, fluorescence, purified enzyme. fluorogenic substrate. actives 0.84% (n = 370,000). inhibition, % at 12.2 µM. 1-phosphatidylinositol 4,5-bisphosphate phosphodiesterase gamma-1 (Homo sapiens), P19174
MBD2 DNA inh – inhibitors of MBD2 binding to methylated DNA, primary screen, biochemical, TR-FRET, DNA-binding domain, human; inhibition, % at 4.4 µM; Methyl-CpG-binding domain protein 2 (Homo sapiens), Q9UBB5; AID 686964, 2013; MBD2 binding to methylated oligonucleotide; actives 0.31% (n = 370,000); in the data active means inhibition above about 13%
PLCg1 ctr – PLC-gamma1 enzyme inhibitors, counter-screen for PLC-beta3 inhibitor project, biochemical, fluorescence; shares compounds with PLC-gamma1 inh; purified PLC-gamma1, fluorogenic substrate; inhibition, % at 12.3 µM; actives 3.1% (n = 3,300); AID 743258, 2014
PLCbeta3 conf – PLC-beta3 inhibitor confirmation, biochemical, fluorescence, purified enzyme. shares compounds with PLC-gamma1 inh. fluorogenic substrate fluorescence. inhibition, % at 12.3 µM. actives 1% (n = 3,300); in the data active means inhibition above about 11%
Active calls of the source: *; / = no result given. Unless noted, no stated cut-off is given here; in the data, active means inhibition above about 9.5%; inactive means the rest.

SMILES	UHRF1 MBD2 ctr	LEDGF integ inh	PLC-beta3 inh	PLC-gamma1 inh	MBD2 DNA inh	PLCg1 ctr	PLCbeta3 conf
CCOc1ccc(CCNC(=O)c2cc3ccsc3n2C)cc1OC	7	5	0	5	4	/	/
O=C(OCc1cn(Cc2c(F)cccc2F)nn1)N1CCOCC1	2	0	2	3	-2	/	/
N#Cc1ccc(CSc2nnc(-c3ccncc3)n2CCc2ccccc2)cc1	0	3	-3	-3	2	/	/
CN1CCN(NC(=O)c2ccc(Cl)s2)CC1	5	-4	-11	9.8*	-1	-2	3
COC(=O)CSC1=C(C#N)C(=O)NC2(CCCCC2)S1	8	0	9	16*	5	-6	-7
O=C(CSc1nnc(-c2cccnc2)n1Cc1ccco1)Nc1cc(Cl)ccc1F	-2	6	-3	-1	-3	/	/
Cc1nn(C(C)C(=O)N2CCOCC2)c(C)c1[N+](=O)[O-] (configuration not stated)	2	3	3	11*	4	-4	-10
Cc1noc(C)c1NC(=O)NC(c1ccccc1)c1ccccc1	-1	1	-6	10*	6	6	2
CCOC(=O)c1c(C)[nH]c(C)c1S(=O)(=O)N(C)Cc1ccco1	-2	4	-3	11*	-7	0	-5
CC(C)C(NC(=O)OCc1ccccc1)C(=O)NCC(=O)OC(C)(C)C (configuration not stated)	1	-4	15*	2	1	8	3
Cc1ccc[n+](-c2[nH]c(=O)sc2/C=N/NC(=O)c2ccccc2[O-])c1	1	3	1	14*	1	3	-1
COc1cccc(NC(=S)N2CCCC2c2ccc(OC)c(OC)c2)c1 (configuration not stated)	1	1	-2	11*	2	2	0
COc1ccccc1C(=O)Nc1nnc(-c2ccccc2)s1	-3	4	-22	-8	-3	/	/
COc1ccc(Oc2c(Cl)cnn(-c3ccc(C(C)C)c(C)c3)c2=O)cc1	3	-3	-5	-2	1	/	/
Nc1nc(Sc2ccc([N+](=O)[O-])cc2[N+](=O)[O-])n[nH]1	1	2	-1	9.5*	-6	4	3
CC(COc1cccc(C(F)(F)F)c1)CN1CCC(C(O)(c2ccccc2)c2ccccc2)CC1 (configuration not stated)	1	-5	4	3	1	/	/
CC(C)C[C@H]1COc2cccc(F)c2S(=O)(=O)N1Cc1cn(Cc2ccc(Cl)cc2)nn1	-2	-4	2	3	-1	/	/
Cn1[nH]c(=O)c2ccccc2c1=O	0	-2	-13	-11	7	/	/
CCOC(=O)c1csc(N)n1	2	4	2	8	0	/	/
COc1cccc(N2CCN(C(=O)CCn3nnc4ccccc43)CC2)c1	1	4	1	2	-2	/	/
CCN(Cc1ccccc1)C(=O)Cn1cc2c(n1)CCCC2	1	5	6	10*	-5	-6	-1
CCC(C)(O)C(=O)N[C@H]1CCCN1C(=O)/C=C/c1ccccc1 (some centres not stated)	-2	0	4	11*	-8	-8	-23
Cc1cccc(-n2ncc3c(N)ncnc32)c1	1	-2	12*	10*	-5	-3	0
O=C(Cn1c(=O)c2cccn2c2cccnc21)NCCCN1CCN(c2ccccc2)CC1	4	3	7	4	1	/	/
COC(=O)[C@]12C[C@H](CC(=O)N3CCCC3)C(=O)N(Cc3ccc(Cl)cc3Cl)C1=C[C@H](C(C)C)O[C@@H]2C1CC1	0	6	0	3	0	/	/
SMILES	UHRF1 MBD2 ctr	LEDGF integ inh	PLC-beta3 inh	PLC-gamma1 inh	MBD2 DNA inh	PLCg1 ctr	PLCbeta3 conf
COc1cccc(C(=O)NCCN2CCN(c3ccc(Cl)cc3)CC2)c1	0	4	7	9.9*	-2	-6	-8
O=C1CCCc2cc3c(ccc4ccccc43)cc21	0	-6	-41	-26	3	/	/
COc1ccc(C(=O)O[C@@H]2CCC[C@@]3(C(=O)N(Cc4ccccc4)c4ccccc43)[C@H]2NC(=O)CCc2ccccc2)cc1OC	-2	0	2	6	-2	/	/
CCCCc1ccc(C2C3=C(CC(C)(C)CC3=O)NC3=C2C(=O)c2ccccc23)cc1 (configuration not stated)	0	-2	1	0	-1	/	/
CC(=O)NC1CC(C)(C)N(OC(C)=O)C(C)(C)C1	1	0	1	10*	4	-8	-4
C=CCn1c(SCc2cccc(OC)c2)nnc1-c1ccncc1	3	1	0	12*	-1	0	-3
NS(=O)(=O)c1ccc(NC(=S)NC(=O)/C=C/c2cccs2)cc1	1	-2	-1	-2	1	/	/
CN(C)c1ccc(C(=O)NC2CCCCN(Cc3ccc(Cl)cc3)C2=O)cc1 (configuration not stated)	-1	4	-6	3	0	/	/
O=C(NCc1ccccc1)C1CCN(c2nc(-c3ccc(Br)cc3)cs2)CC1	1	-2	-18	-9	-3	/	/
O=C(COC(=O)c1ccccc1[N+](=O)[O-])Nc1cc(S(=O)(=O)N2CCOCC2)ccc1N1CCCC1	4	13	-6	12*	-3	2	3
O=C(Nc1cccc(Cl)c1)Nc1cc(S(=O)(=O)N2CCOCC2)ccc1N1CCCC1	3	-1	0	11*	0	-11	-6
CCCCn1nnnc1C(c1ccccc1)N1CCN(c2cccc(C(F)(F)F)n2)CC1 (configuration not stated)	1	8	-1	10*	4	-8	-8
